This is a sample that favours compounds with a hit; in the whole collection about 2.4% have one here.
POLH inh: blocks human DNA polymerase eta activity. 1.2% of 390,000 active. recombinant Pol eta, fluorescent DNA replication assay. Potency, µM (highest dose often 114 µM), actives largely listed as inhibitors. AID 588591. Q9Y253
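Pol eta (10 nM) was preincubated with compounds for 15 min at room temperature, after which fluorescent replication substrate (50 nM final) was added to start the reaction. Fluorescence was read kinetically at 0 and 10 min.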
POLI inh: blocks human DNA polymerase iota activity | Pol iota fluorescent replication assay, 10 min | Potency, µM (series often up to 115 µM), most hits filed as inhibitors | 1% of 390,000 active | AID 588590
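Pol iota at 10 nM preincubated 15 min with compounds at room temperature; reaction started with fluorescent substrate, 50 nM final. Fluorescence read kinetically at 0 and 10 min; buffer-only wells as negative control.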
WRN inhibitor: inhibitors of human WRN helicase. Potency, µM (top dose mostly 114 µM), actives largely listed as inhibitors. 0.46% of 360,000 active. AID 651768. WRN helicase unwinding, fluorescent forked duplex, kinetic; also: nearly all actives have a fitted effect of over 55% in size
Target sequence (Q14191 whole entry, looked up): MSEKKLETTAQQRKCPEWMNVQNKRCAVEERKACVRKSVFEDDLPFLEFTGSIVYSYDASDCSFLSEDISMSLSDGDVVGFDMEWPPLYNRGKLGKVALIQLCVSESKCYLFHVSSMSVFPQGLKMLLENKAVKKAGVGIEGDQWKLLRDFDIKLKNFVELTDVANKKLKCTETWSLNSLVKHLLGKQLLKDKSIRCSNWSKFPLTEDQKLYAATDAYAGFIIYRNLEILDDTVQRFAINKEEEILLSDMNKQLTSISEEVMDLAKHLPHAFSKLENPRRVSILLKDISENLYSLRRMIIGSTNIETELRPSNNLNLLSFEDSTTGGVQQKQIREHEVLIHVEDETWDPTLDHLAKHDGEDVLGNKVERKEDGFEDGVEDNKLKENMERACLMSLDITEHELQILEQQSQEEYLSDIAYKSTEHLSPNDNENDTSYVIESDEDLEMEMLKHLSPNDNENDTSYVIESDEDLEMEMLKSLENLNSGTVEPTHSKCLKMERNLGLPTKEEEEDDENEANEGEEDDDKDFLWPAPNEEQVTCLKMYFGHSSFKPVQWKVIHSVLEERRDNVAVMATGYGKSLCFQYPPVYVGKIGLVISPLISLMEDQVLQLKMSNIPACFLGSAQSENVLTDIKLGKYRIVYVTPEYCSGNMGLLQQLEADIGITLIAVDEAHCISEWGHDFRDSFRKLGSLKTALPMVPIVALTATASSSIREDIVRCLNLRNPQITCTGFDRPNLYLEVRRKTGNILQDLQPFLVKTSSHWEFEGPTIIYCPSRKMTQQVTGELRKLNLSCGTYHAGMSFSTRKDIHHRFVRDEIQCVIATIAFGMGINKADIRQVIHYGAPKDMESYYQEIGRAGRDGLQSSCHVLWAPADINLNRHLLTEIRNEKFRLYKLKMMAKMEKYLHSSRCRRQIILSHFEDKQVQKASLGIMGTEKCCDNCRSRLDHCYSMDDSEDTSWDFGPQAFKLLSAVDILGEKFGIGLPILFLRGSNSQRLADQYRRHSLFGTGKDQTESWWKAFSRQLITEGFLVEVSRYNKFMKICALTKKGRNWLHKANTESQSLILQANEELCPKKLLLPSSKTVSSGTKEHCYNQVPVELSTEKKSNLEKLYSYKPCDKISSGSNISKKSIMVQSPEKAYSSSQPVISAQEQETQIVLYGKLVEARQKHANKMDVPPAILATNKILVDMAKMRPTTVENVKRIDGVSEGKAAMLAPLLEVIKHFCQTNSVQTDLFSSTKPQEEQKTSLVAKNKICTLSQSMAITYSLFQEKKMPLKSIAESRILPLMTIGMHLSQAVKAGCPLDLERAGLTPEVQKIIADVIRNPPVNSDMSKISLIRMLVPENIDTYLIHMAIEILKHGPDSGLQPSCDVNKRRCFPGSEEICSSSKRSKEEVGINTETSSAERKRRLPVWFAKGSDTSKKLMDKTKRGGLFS
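Kinetic red-fluorescence monitoring (525/598 nm) tracks WRN helicase activity after 100 nM fluorophore-quencher forked duplex and 2 mM ATP are added to 20 nM enzyme pretreated 15 min at room temperature with compound.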
POLB inh: blocks human DNA polymerase beta activity. Pol beta primer extension/strand displacement, fluorescence kinetic. Potency, µM (titrated, usually from 114 µM), actives largely listed as inhibitors. 1.3% of 340,000 active. P06746
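Reaction started by 50 nM substrate onto compound-treated Pol beta (10 nM, 15 min preincubation, room temperature); plates read at 0 min and 10 min. Normalized concentration-effect data fitted by four-parameter Hill equation.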
Pol kappa inh: inhibitors of human DNA polymerase kappa | AID 588579 | Q9UBT6 | Potency, µM (series often up to 107 µM), actives largely listed as inhibitors | 0.53% of 400,000 active | purified Pol kappa, fluorescent DNA synthesis assay, 10 min
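Fluorescent qHTS in 1536-well format: enzyme (10 nM) and compound sat 15 min at room temperature before 50 nM substrate (final) was added. Signal taken at 0 and 10 min; no-enzyme buffer wells were negative controls.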
FEN1 inhibitor: inhibitors of human flap endonuclease 1; P39748; Recombinant FEN1 flap cleavage, fluorescence, 15 min; Potency, µM (top dose mostly 114 µM), actives largely listed as inhibitors; 0.35% of 390,000 active; AID 588795; also: nearly all actives have a fitted effect of over 65% in size
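Read-out was taken twice, immediately and after 15 min, following addition of 50 nM substrate to 10 nM FEN1 that had sat with test compound for 15 min at room temperature. Curves came from a four-parameter Hill model.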
Large screens that a line does not name were inactive; ! = not active in a repeat. Calls follow the shape of the dose curve; as a rule, active = well fitted curve in the direction sought with a large enough effect; inconclusive = small, poorly fitted or top-dose-only effect, or another doubt; inactive = no such curve, though single readings can be large; an effect the other way counts as inactive or inconclusive.

COc1ccccc1C(=O)NCCC(=O)Nc1nc2ccccc2[nH]1	none (no result: POLB inh)
Cc1cccc(C(=O)Nc2ccccc2OCc2cc(=O)n3c(C)csc3n2)c1	none (no result: WRN inhibitor)
CCc1nnc(N/N=C/c2cc(Br)c(O)cc2O)n1N	POLI inh 8.9µM
COc1ccc(-n2c(-c3ccc(C)cc3)cc3c2CC(C)(C)CC3=O)c(OC)c1	none (no result: WRN inhibitor)
Cc1cc(C)cc(N2CCn3c2nc2c3c(=O)n(CCc3ccccc3)c(=O)n2C)c1	none (no result: WRN inhibitor)
COc1cc(C(=S)N2CCN(c3cccc(Cl)c3)CC2)ccc1O	POLB inh inconclusive
CC(=O)Nc1ccc(SC[C@H](Cc2ccccc2)N2CC[C@@H](N)CCC2=O)cc1	none (no result: POLH inh, WRN inhibitor, POLB inh)
COc1ccc(C(=O)OCC(=O)Nc2sccc2C(N)=O)cc1OC	none
COC(=O)C1=C(SC)N(c2ccccc2)C(c2ccccc2)CC1=O (configuration not stated)	WRN inhibitor inconclusive, Pol kappa inh 89µM
O=C(O)/C(=C\c1cccc([N+](=O)[O-])c1)c1ccc(S(=O)(=O)N2CCCCC2)s1	POLH inh inconclusive, POLI inh inconclusive, POLB inh 25µM
CCCCNC(=O)COC(=O)c1c2c(nc3ccccc13)/C(=C/c1cccs1)CC2	POLH inh inconclusive, POLB inh 25.1µM
O=C(O)c1cc(-c2ccc(/C=N/N3C(=O)C4C5C=CC(CC5)C4C3=O)o2)ccc1Cl (configuration not stated)	POLH inh 50µM
COc1ccc(CNc2ncnc3ccc(-c4c(C)noc4C)cc23)c(OC)c1	none (no result: POLH inh, POLI inh, WRN inhibitor, POLB inh, FEN1 inhibitor)
O=C1CCC[C@@H]2C[C@@]3(C[C@@H]4CCN1[C@H]24)Nc1cc([N+](=O)[O-])ccc1NC3=NCc1ccccc1	none (no result: POLH inh, WRN inhibitor, POLB inh)
CN1CCN(c2ncc3ncc(=O)n(CCC#N)c3n2)CC1	none (no result: POLH inh, POLI inh, WRN inhibitor, POLB inh, FEN1 inhibitor)
Cc1c(OCC(=O)N[C@@H](Cc2c[nH]c3ccccc23)C(=O)O)ccc2c1oc(=O)c1ccccc12	POLH inh 79µM, FEN1 inhibitor inconclusive
CCCCCCc1cc2cc(C(N)=O)c(=N)oc2cc1O	POLB inh 31.6µM (no result: POLH inh, POLI inh, WRN inhibitor, Pol kappa inh, FEN1 inhibitor)
COC(=O)N/N=C/c1ccc(OC(=O)/C=C/c2ccco2)cc1	POLH inh inconclusive, POLI inh 35.5µM, WRN inhibitor inconclusive, POLB inh 11.2µM, Pol kappa inh inconclusive
COc1cccc(C2C(C(=O)Nc3ccccc3)=C(C)Nc3nnnn32)c1OC (configuration not stated)	none (no result: WRN inhibitor)
CC(C)NC(=O)COC(=O)CNC(=O)C1CCCCC1	none (no result: POLH inh, WRN inhibitor, POLB inh)
COc1ccc(OC)c(/C=C/c2ccc3ccccc3[n+]2C)c1	FEN1 inhibitor 45µM (no result: POLH inh, WRN inhibitor, POLB inh)
COc1ccc(-c2coc3cc(O)ccc3c2=O)cc1O	POLI inh inconclusive, POLB inh 25µM, Pol kappa inh inconclusive
COc1ccc(-c2ccc(C(c3c(C)[nH][nH]c3=O)c3c(C)[nH][nH]c3=O)o2)c([N+](=O)[O-])c1	POLI inh 11µM, POLB inh inconclusive
N#C/C(=C\c1c(Oc2ccc(Br)cc2)nc2ccccn2c1=O)c1nc2ccccc2s1	POLI inh 13µM, Pol kappa inh 79µM, FEN1 inhibitor inconclusive (no result: WRN inhibitor)
COc1cccc(N=C2NC(=O)/C(=C/c3cc([N+](=O)[O-])ccc3O)S2)c1	POLH inh 28.2µM, POLI inh inconclusive, FEN1 inhibitor inconclusive
O=C(O)C1C2C=CC(O2)C1C(=O)NCCC1=CCCCC1 (configuration not stated)	POLH inh 50.1µM, POLI inh inconclusive, POLB inh inconclusive
O=C(Nc1nnc(-c2ccco2)o1)c1ccc(N2C(=O)CCC2=O)cc1	POLI inh 22µM, POLB inh inconclusive
COc1ccccc1OC(=O)CCc1nc2ccccc2s1	POLH inh inconclusive, POLI inh 16µM, POLB inh inconclusive, Pol kappa inh inconclusive
COc1ccc2nc(SCC(=O)Nc3ccc(S(=O)(=O)N4CCCC4)cc3)c(C#N)cc2c1	none
COc1ccccc1CCC(=O)OCC(=O)N1c2ccccc2NC(=O)C1(C)C	POLI inh 79µM (no result: POLB inh)
C=CCn1c(SCc2nc3sc(C(=O)O)c(C)c3c(=O)[nH]2)nnc1-c1ccccc1	POLH inh 32µM, POLI inh inconclusive
COC(=O)CCCc1nc2ccccc2s1	none
Cc1ccc(S(=O)(=O)N2CC=C(c3c(C)n(C)c4ccccc34)CC2)cc1	WRN inhibitor 79µM
CC1CC(O)CC(C)(C)C1 (configuration not stated)	none (no result: POLH inh, POLI inh, WRN inhibitor, POLB inh, FEN1 inhibitor)
CCN(CC)CCOc1c(Br)ccc2c1sc1nc3n(c(=O)c12)CCC3	POLI inh inconclusive, FEN1 inhibitor 50µM
Cc1cc(SCC(=O)N/N=C/c2ccc(O)c(O)c2O)c(C)cc1Br	POLH inh inconclusive, POLI inh inconclusive, WRN inhibitor 50.1µM, POLB inh inconclusive, Pol kappa inh inconclusive, FEN1 inhibitor 39.8µM
O=C(/C=C/c1ccncc1)c1ccc(NC(=O)c2ccccc2F)cc1	POLI inh inconclusive, WRN inhibitor inconclusive, POLB inh 16µM, FEN1 inhibitor inconclusive
Fc1ccc(Nc2ncncc2-c2ccoc2)cc1	none (no result: POLH inh, POLI inh, WRN inhibitor, POLB inh, FEN1 inhibitor)
COc1cccc(OCc2cc(=O)n3c(-c4ccccc4)csc3n2)c1	POLB inh 20µM (no result: WRN inhibitor)
Cc1cc2c(cc1Cl)N(C(=O)Nc1ccc(Oc3cccnc3C)nc1)CC2	none (no result: POLH inh, POLI inh, WRN inhibitor, POLB inh)
CCOC(=O)C1=C(C)NC(C)=C(C(=O)OCC)C1c1ccc(C)o1	none
CCC1C/C(=C\c2cccnc2)C(=O)/C(=C/c2cccnc2)C1 (configuration not stated)	POLH inh 11µM, POLI inh 22µM, WRN inhibitor inconclusive
CCCCOc1ccc(-c2nnn(CC(=O)NCc3ccco3)n2)cc1	POLI inh inconclusive
Cc1ccccc1-c1nnnn1C1CCS(=O)(=O)C1 (configuration not stated)	none
NC(C(=O)NC1C(=O)N2C(C(=O)O)=C(Cl)CSC12)c1ccccc1 (configuration not stated)	none (no result: POLH inh, POLI inh, WRN inhibitor, POLB inh, FEN1 inhibitor)
O=C(O)/C(=C\c1ccc(Cl)c([N+](=O)[O-])c1)c1ccc(S(=O)(=O)N2CCCCC2)s1	POLH inh 79µM, POLI inh inconclusive, POLB inh inconclusive
O=C(NCCc1ccc(Cl)cc1Cl)c1ccc2nc[nH]c2c1	none
CC1=C(c2ccc(C)c(C)c2)S(=O)(=O)N=C1N1CCC(C(=O)NC(C)Cc2ccco2)CC1 (configuration not stated)	POLI inh inconclusive (no result: WRN inhibitor)
O=C(Nc1cc2ccc(O)cc2oc1=O)c1ccccc1	none (no result: WRN inhibitor)
Nc1ncnc2c1nc(Br)n2C1OC2COP(=O)(O)O[C@@H]2C1O (some centres not stated)	none (no result: POLH inh, POLI inh, WRN inhibitor, POLB inh, FEN1 inhibitor)
O=C(OCC1OC(OC(=O)c2cc(O)c(O)c(OC(=O)c3cc(O)c(O)c(O)c3)c2)[C@@H](OC(=O)c2cc(O)c(O)c(OC(=O)c3cc(O)c(O)c(O)c3)c2)C(OC(=O)c2cc(O)c(O)c(OC(=O)c3cc(O)c(O)c(O)c3)c2)C1OC(=O)c1cc(O)c(O)c(OC(=O)c2cc(O)c(O)c(O)c2)c1)c1cc(O)c(O)c(OC(=O)c2cc(O)c(O)c(O)c2)c1 (some centres not stated)	Pol kappa inh 0.006µM (no result: POLH inh, POLI inh, WRN inhibitor, POLB inh, FEN1 inhibitor)
O=C1/C(=C\c2cc(Br)cc(Br)c2O)SC(=S)N1Cc1ccccc1	POLH inh 79.4µM, POLI inh 3.16µM, WRN inhibitor 39.8µM, POLB inh 35.5µM, FEN1 inhibitor inconclusive
Nc1nc(=S)[nH]c(N)c1N	none (no result: POLH inh, WRN inhibitor, POLB inh)

Compound activity deposited in PubChem BioAssay by National Center for Advancing Translational Sciences (NCATS).
